From PubChem BioAssay AID2650 (Broad Institute, 2010)
The whole screen tested about 320,000 compounds, of which about 320 (0.1%) were called active.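 How the source made its calls: active means more than half of replicates show inhibition above 20%; inconclusive means some but at most half of replicates above 20% inhibition; inactive means no replicate shows inhibition above 20%.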 The entries come from a sample that favours actives as a whole.

Each compound was assayed against Glycogen synthase kinase-3 alpha (Homo sapiens) (UniProt P49840) (assay: blockers of GSK3A enzyme activity – biochemical, luminescence, cell-free homogeneous, HTS, primary screen (AID 2650;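 further: GST-tagged GSK-3 alpha with peptide substrate and 25 µM ATP; 0% = DMSO neutral wells and 100% = GW8510 positive control wells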)). Details: GSK-3 alpha kinase, ADP-Glo luminescence, 60 min; at 10 µM; hits give high values.
Sequence of Glycogen synthase kinase-3 alpha (Homo sapiens) (P49840 whole entry, looked up): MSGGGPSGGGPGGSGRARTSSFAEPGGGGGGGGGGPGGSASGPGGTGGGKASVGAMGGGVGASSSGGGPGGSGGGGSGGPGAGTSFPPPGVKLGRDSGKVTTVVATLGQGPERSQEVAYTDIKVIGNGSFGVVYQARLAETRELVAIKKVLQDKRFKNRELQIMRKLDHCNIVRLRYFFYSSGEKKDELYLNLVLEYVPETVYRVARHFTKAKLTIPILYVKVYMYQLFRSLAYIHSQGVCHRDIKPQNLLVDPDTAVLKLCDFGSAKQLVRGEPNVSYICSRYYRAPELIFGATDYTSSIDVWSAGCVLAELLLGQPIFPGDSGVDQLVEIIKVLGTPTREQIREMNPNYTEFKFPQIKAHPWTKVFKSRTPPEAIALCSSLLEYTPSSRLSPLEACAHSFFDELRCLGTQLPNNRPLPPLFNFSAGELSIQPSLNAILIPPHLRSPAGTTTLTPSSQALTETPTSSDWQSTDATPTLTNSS

inhibition, inactive:
O=C(NCc1csc(-c2cccs2)n1)C1CC1 0.318%
N#Cc1ccc(OCC(=O)NC(=O)NC2CCS(=O)(=O)C2)cc1 (stereo not drawn) 0.468%
N#Cc1c(-c2ccccc2)cc(-c2ccccc2)nc1SCC(=O)O -8.49%
CCOC(=O)c1ccccc1NC(=O)COC(=O)CCC(=O)N1CCOCC1 8.47%
Cc1ccc(CNCc2ccc3c(c2)OCO3)c(C)c1 -0.957%
O=C(CNC(=O)OCc1ccccc1)Oc1cc2oc(=O)cc(-c3ccccc3)c2cc1Cl -0.182%
CC(C)C[C@@H](COc1ccccc1)N1CCN(CC(C)C)CCC1=O -0.599%
Cc1noc(C)c1NC(=O)Nc1cccc2c1O[C@H](CN(C)C(=O)Nc1ccccc1)[C@@H](C)CN([C@H](C)CO)C2=O -4.19%
CCOc1ccc(-c2noc(CCC(=O)NC3CCCC3)n2)cc1OC -2.18%
COc1ccc2c(c1)O/C(=C\c1ccccc1O)C2=O -3.6%
Cc1cc(/C=N/Nc2ccc([N+](=O)[O-])cn2)c(C)n1-c1cccc(C(=O)O)c1 26.6%
CC1CN(c2nc(Nc3ccccc3)nc(N)c2[N+](=O)[O-])CC(C)O1 (stereo not drawn) 38.9%
O=C(CN1CCN(c2ccc(O)cc2)CC1)NC1CCCc2ccccc21 (stereo not drawn) -2.3%
CC(=O)N1CCc2cc(S(=O)(=O)NC3CCCCC3)ccc21 1.13%
O=C(OCC(=O)N(CCc1ccccc1)Cc1ccccc1)c1ccccc1[N+](=O)[O-] 0.711%
O=C(O)C1=CCCN(CCON=C(c2ccccc2)c2ccccc2)C1 -1.9%
Cc1ccc(C)c(CN2CCC(CNC(=O)Nc3ccc(C)c(F)c3)CC2)c1 -0.807%
CCn1c(Cc2ccc(OC)cc2)nnc1SCC(=O)Nc1ccc(N2CCOCC2)cc1 -0.587%
CCOC(=O)/C=C/c1ccc(C(F)(F)F)cc1S(=O)(=O)NC(C)(C)C 0.204%
Cc1cccc(C)c1NC(=O)CS(=O)CC(=O)N1CCN(c2ccccc2)CC1 (stereo not drawn) -1.33%
Cc1cc(C)c(S(=O)(=O)n2cc(C(C)C(N)C(=O)O)c3ccccc32)c(C)c1 (stereo not drawn) -2.93%
O=S(=O)(NC1CC2CCC1C2)c1ccc(Cl)cc1 (stereo not drawn) -0.939%
O=C(CN(C(=O)c1nsc(Cl)c1Cl)c1cccc(F)c1)NC1CCCC1 -1.81%
